Source: PubChem (National Center for Advancing Translational Sciences (NCATS))
Most compounds without a hit are left out; they make up all but 2.4% or so of the library.
D2 ag-1: activates the human D2 dopamine receptor; P14416; DiscoveRx PathHunter D2 beta-arrestin, luminescence, 90 min; 100% = 57 uM dopamine signal; activation, % (test concentration not listed); 360,000 compounds, 0.084% hits; AID 624465; in the data active means activation above about 40%; inconclusive means between about 15% and that limit
Target sequence (P14416 whole entry, looked up): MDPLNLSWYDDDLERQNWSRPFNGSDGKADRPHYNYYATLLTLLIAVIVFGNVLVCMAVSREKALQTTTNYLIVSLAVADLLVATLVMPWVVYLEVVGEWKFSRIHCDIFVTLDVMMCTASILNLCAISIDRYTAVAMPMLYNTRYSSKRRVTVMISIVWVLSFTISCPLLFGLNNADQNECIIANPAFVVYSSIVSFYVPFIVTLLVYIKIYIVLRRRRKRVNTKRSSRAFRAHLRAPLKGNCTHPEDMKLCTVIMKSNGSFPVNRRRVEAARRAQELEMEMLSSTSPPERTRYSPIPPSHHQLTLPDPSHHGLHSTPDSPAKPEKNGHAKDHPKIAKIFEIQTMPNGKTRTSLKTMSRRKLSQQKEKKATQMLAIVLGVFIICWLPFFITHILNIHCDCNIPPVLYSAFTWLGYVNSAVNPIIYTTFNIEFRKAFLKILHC
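Agonist mode: compounds alone added to overnight-plated D2 PathHunter cells for 90 min at 37 C, with 57 uM final dopamine (EC100) defining full response. Beta-arrestin recruitment detected by chemiluminescent reagent, read after 1 h at ambient temperature.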
D2 PAM-1: D2 dopamine receptor (human) potentiation; 340,000 compounds, 0.34% hits; P14416; potentiation, % at 10 µM; HEK293 T-REx D2, calcium flux, EC20 dopamine potentiation; AID 485347;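 active means potentiation over 3 SD above the plate norm, cut at about 30% in these data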; further: 0% is about no effect
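Cells plated with tetracycline inducer and held overnight at 30 C; calcium dye loaded 30–90 min at room temperature; baseline taken, compound added and read 180 s; EC20 dopamine then added and read 180 s.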
D2 ag-2: activates the human D2 dopamine receptor. HEK293 T-REx D2 cells, calcium flux agonist mode. P14416. AID 485358. activation, % at 2 µM. 340,000 compounds, 0.53% hits;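 active means activation over 3 SD above normal in the single-dose calcium agonist read, cut at about 30% in these data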; further: 0% is about no effect
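In this primary screen, compounds producing a positive calcium signal within 180 s of addition to tetracycline-induced, force-coupled HEK293 Trex D2 cells are flagged; cells are dye-loaded with a no-wash calcium kit beforehand.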
D2 PAM-2: potentiates the human D2 dopamine receptor allosterically | P14416 | 360,000 compounds, 0.23% hits | DiscoveRx D2 beta-arrestin cells, luminescence, 90 min; 100% = 57 uM dopamine signal | potentiation, % (concentration not given with the values) | AID 624464; in the data active means potentiation above about 50%; inconclusive means mostly about 30% to 49%
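PathHunter D2 cells, attached overnight at 37 deg C, received compound in DMSO plus dopamine at EC20 (50 nM final) for 90 min at 37 deg C. Beta-arrestin recruitment was read as luminescence after 1 h with detection reagent at ambient temperature.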
D2 antag: antagonists of human D2 dopamine receptor. AID 485344. inhibition, % at 10 µM. P14416. 340,000 compounds, 2% hits. HEK293 TREx D2 cells, calcium flux, dopamine EC80; in the data active means inhibition above about 30%; inactive means below that, where a call was filed; further: 0% is about no effect
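Inhibition of EC80 dopamine-driven calcium flux, recorded kinetically, defines activity here; cells are a tetracycline-induced HEK293 T-REx line expressing force-coupled D2.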
* = called active by the depositor; ? = inconclusive; . = no result shown.

SMILES	D2 ag-1	D2 PAM-1	D2 ag-2	D2 PAM-2	D2 antag
O=C(O)C1CC(=O)n2c(nc3ccccc32)S1 (stereo unspecified)	-3.9	21.4	0.0	8.5	4.6
Cc1cc(C(=O)NC2CC(C)(C)Cc3c2cnn3-c2ccc(F)cc2)no1 (stereo unspecified)	0.1	10.7	0.1	-2.5	-2.6
COCC(=O)Nc1cc(C(=O)Nc2ccccc2C)ccc1Cl	-1.1	-0.1	-0.3	-6.1	31.5*
COc1cccc(CNC(=O)CSc2nc(=O)n(Cc3ccncc3)c3c2CCC3)c1	6.6	-12.9	-0.5	-6.3	16.7
CN1CCN(C2Cc3cc(F)ccc3Sc3ccc(Cl)cc32)CC1 (stereo unspecified)	-4.1	.	.	-13.4	.
CCCCOc1ccc(C(=O)NCC(=O)NCC2CCCO2)cc1 (stereo unspecified)	-0.7	-9.6	-0.1	9.2	8.7
CCc1nc2ccc(C(=O)NCCc3ccc(OC)c(OC)c3)cc2nc1CC	3.5	2.6	-0.4	8.2	-0.6
O=C(N/N=C/c1ccccc1[N+](=O)[O-])c1cccs1	1.6	-12.6	-0.3	-1.9	-18.9
Cc1ccc(NC(=O)Cn2nnc(C(=O)NCc3ccco3)c2N)cc1	-1.8	1.3	0.1	-11.6	-12.9
CN(C(=O)COC(=O)c1ccccc1C(=O)N1CCN(c2ccccc2)CC1)c1ccccc1	-8.2	-6.2	1.3	-35.2	9.6
COc1cc(NC(=O)Cn2cnc(S(=O)(=O)N3CCOCC3)c2)cc(OC)c1OC	-2.5	-7.3	-0.7	-28.1	45.4*
COc1ccc(CCN(C)C2CCCN(C(=O)c3sccc3C)C2)cc1OC (stereo unspecified)	-1.9	-26.2	0.2	-14.6	57.0*
N#Cc1ccccc1NC(=S)NC(=O)c1cccnc1	-0.6	-0.3	0.5	-7.9	15.8
c1ccc(Cn2cc(CNc3ccccc3)nn2)cc1	0.1	-3.4	0.0	-5.0	41.8*
CCc1ccccc1NC(=O)CSc1ncc(S(=O)(=O)c2ccccc2)c(N)n1	.	1.8	0.4	.	.
Cc1ccc(-n2c(=O)[nH]c3cc(C(=O)NCc4ccccc4)ccc3c2=O)cc1	.	9.8	3.4	.	.
COC(=O)c1sccc1NC(=O)Nc1ccc(Cl)c(Cl)c1	5.4	-6.0	0.2	-14.5	43.9*
CCc1noc(C)c1C(=O)OCC(=O)Nc1nc(-c2ccc(F)c(F)c2)cs1	9.3	1.6	1.9	2.1	10.3
CC(C)(C)c1ccccc1OCCOCCN1CCCCCC1	2.8	-26.6	-0.4	-10.3	31.3*
O=C(CCN1CCN(c2ccc([N+](=O)[O-])cc2)CC1)c1ccc(Cl)cc1	2.2	-8.1	1.7	-1.3	33.8*
CCOc1ccccc1N(C)C(=O)c1cc(S(=O)(=O)NCc2ccc(C)cc2)ccc1F	.	-5.5	0.1	.	.
COc1ccc(-c2cc(C(=O)N3CCOCC3)no2)cc1	-3.2	-14.8	-0.6	1.1	34.6*
CCn1c(SCC(=O)N(C)c2ccccc2)nc2c([nH]c3ccccc32)c1=O	-3.9	-2.2	-0.1	-27.0	10.7
COc1ccc(N2CCN(S(=O)(=O)c3c(C)nc4scc(C)n4c3=O)CC2)cc1	-2.5	-1.7	-0.5	-6.2	-3.2
O=C(CSC1=NCCN1)Nc1ccccc1[N+](=O)[O-]	-8.9	-17.0	-0.4	-14.9	-4.7
SMILES	D2 ag-1	D2 PAM-1	D2 ag-2	D2 PAM-2	D2 antag
COc1ccc(OC)c(N2C(=O)CC(Cc3cc(C)cc(C)c3)C2=O)c1 (stereo unspecified)	-0.8	30.0*	-0.5	10.0	9.5
O=C(O)c1cccc(CN2C(=O)S/C(=C/c3cccc([N+](=O)[O-])c3)C2=O)c1	-1.1	4.3	-0.5	2.1	33.6*
CC(Sc1ncccn1)C(=O)Nc1ccc2c(c1)OCCO2 (stereo unspecified)	-2.7	.	.	-36.2	.
CCN1CCN(c2cc(C)c3cc(NC(=S)NCCCN4CCc5ccccc5C4)ccc3n2)CC1	-2.9	-32.0	0.6	-14.5	52.6*
OCCCN1CCN(CCCOc2ccccc2-c2ccccc2)CC1	-4.5	-29.3	0.4	-32.7	53.3*
COc1ccc(Cl)c(NC(=O)NCCN2CCN(c3ccccc3)CC2)c1	-0.9	-34.7	16.9	-2.9	-12.0
C=CCc1cc(OC)ccc1OCCOCCN1CCc2ccccc2C1	0.2	-25.0	-0.9	-17.9	84.1*
O=C(CSc1nccc(=O)[nH]1)Nc1ccc(S(=O)(=O)N2CCOCC2)cc1	-0.7	5.0	0.3	-2.1	31.5*
COc1ccc(C)cc1NC(=O)NC1CCCCCCC1	-2.1	-17.1	0.1	-31.7	32.0*
COc1ccc(CCNC(=O)COC(=O)C2CC2)cc1	-2.9	-0.5	0.6	0.6	31.3*
COc1ccc(OC)c(C2c3[nH]c4ccccc4c3C[C@H]3C(=O)N(CCCOC(C)C)CC(=O)N23)c1 (stereo partly specified)	-2.2	-8.5	0.2	-11.1	7.7
COc1ccc(N2CCN(CC(O)COc3ccc(C(C)(C)C)cc3)CC2)cc1 (stereo unspecified)	.	-2.5	8.7	.	.
O=C(c1cc(F)ccc1F)C1CCCN(C(=O)CCc2cnccn2)C1 (stereo unspecified)	1.6	-3.6	-2.1	-6.5	37.9*
COCCCNC(=O)c1cn(Cc2c(F)cccc2Cl)nn1	-1.1	-8.7	-1.0	5.5	32.0*
CC(=O)Nc1ccc(CN2CCN(c3cccc(C(F)(F)F)c3)CC2)cc1	-3.7	-19.0	1.6	-10.4	42.7*
CC(C)Cc1nc(N2CCC(C(N)=O)CC2)c2nnn(Cc3ccccc3)c2n1	-3.2	.	.	-10.2	.
C=CCNC(=S)NNC(=O)CC12CC3CC(CC(C3)C1)C2	-3.1	-5.2	0.3	-5.8	33.6*
Cc1ccc(-c2nn(CC(=O)Nc3cccc(C(F)(F)F)c3)c(=O)c3ccccc23)cc1	.	-2.9	.	.	.
N#CCC1c2ccccc2CCN1C(=O)Nc1ccc(C(F)(F)F)cc1 (stereo unspecified)	0.2	-24.6	0.0	-16.3	64.6*
O=C(NCCCN1CCCC1=O)c1ccc2c(c1)NC(=O)C(N1CCOCC1)S2 (stereo unspecified)	2.2	.	0.5	13.4	32.9*
COCCNC(=O)CSCc1c(F)cccc1Cl	-0.5	2.0	-2.1	-7.8	2.0
Cc1ccccc1OCCCCN1CCCCC1	-5.5	-16.2	0.9	-19.5	49.5*
Cc1ccc(Nc2ncnc3c2nnn3Cc2ccccc2)cc1	-9.3	1.4	0.1	-3.7	0.6
Cc1onc(-c2ccccc2)c1C(=O)N(CC(C)C)c1c(N)n(CC(C)C)c(=O)[nH]c1=O	-2.3	30.1*	.	-4.1	.
CCOC(=O)c1cccc(NC(=O)C2Cc3ccccc3N2C(=O)c2ccccc2)c1 (stereo unspecified)	.	8.6	0.7	.	.
c1ccc(-n2ncc3c(NC4CCCCCC4)ncnc32)cc1	-2.9	-2.1	-0.3	-3.1	46.0*
Cc1ccc(C2=NN(C(=O)CSc3nnnn3C)C(c3ccco3)C2)cc1 (stereo unspecified)	-2.6	4.2	0.4	-4.9	42.8*
